CRFR2-BP ag: CRF-BP/CRF-R2 complex agonism. HEK293 CRF-R2/CRF-BP, calcium dye fluorescence (FLIPR); percent of saturating CRF peptide response. activation, % at 13.2 µM. 0.46% of 350,000 active. AID 588473;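 active = activation of at least 50%, plus an integration ratio under a set limit after plate pattern correction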
cardiac RTF act: cardiac RTF calcium sensitization. P19429+P45379. IANBD-labeled TnC RTF fluorescence at EC20 calcium; 0% EC20 calcium, 100% full calcium. activation, % at 7.2 µM. 0.24% of 340,000 active;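 active = activation above the mean over all tested compounds plus 3 SD, cut at about 30% in these data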;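 also: rise in fluorescence read as greater calcium sensitivity of cardiac thin filaments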
IDE act: activators of human insulin-degrading enzyme in cells. P14735. HEK cells, FAbeta-B cleavage, fluorescence polarization; 0% vehicle, 100% cell-free pure enzyme wells. activation, % at 5.96 µM. 0.073% of 340,000 active. AID 493087;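 active = activation above the mean of all tested compounds plus 3 SD, set per screening campaign, cut at about 17% in these data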
Target sequence (P14735 whole entry, looked up): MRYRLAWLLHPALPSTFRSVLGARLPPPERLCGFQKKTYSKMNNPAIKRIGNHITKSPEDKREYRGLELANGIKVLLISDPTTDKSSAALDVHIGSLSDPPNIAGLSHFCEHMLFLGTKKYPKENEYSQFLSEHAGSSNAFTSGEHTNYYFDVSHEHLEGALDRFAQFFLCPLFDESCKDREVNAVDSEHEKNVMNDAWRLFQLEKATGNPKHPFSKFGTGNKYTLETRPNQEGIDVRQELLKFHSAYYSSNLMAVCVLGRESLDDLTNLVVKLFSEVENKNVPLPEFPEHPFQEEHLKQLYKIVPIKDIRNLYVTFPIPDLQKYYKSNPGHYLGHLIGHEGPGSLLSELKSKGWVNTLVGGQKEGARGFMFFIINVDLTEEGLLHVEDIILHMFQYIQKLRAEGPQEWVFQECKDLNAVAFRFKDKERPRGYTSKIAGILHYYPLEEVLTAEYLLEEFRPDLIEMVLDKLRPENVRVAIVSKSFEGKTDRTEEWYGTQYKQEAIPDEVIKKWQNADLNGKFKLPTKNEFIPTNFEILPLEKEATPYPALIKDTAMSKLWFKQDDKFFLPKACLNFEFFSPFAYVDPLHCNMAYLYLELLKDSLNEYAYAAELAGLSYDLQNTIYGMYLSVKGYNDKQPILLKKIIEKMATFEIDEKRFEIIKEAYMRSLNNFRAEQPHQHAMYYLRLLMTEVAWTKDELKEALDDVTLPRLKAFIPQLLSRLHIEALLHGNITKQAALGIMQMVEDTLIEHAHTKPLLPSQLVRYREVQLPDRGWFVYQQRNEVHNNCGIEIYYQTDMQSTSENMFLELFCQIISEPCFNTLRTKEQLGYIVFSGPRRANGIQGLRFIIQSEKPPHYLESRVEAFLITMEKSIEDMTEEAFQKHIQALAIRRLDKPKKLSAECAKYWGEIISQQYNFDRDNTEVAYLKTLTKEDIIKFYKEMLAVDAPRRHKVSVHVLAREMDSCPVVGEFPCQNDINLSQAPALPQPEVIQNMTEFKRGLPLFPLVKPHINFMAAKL
IDE inh: inhibitors of human insulin-degrading enzyme in cells | P14735 | HEK cells, FAbetaB cleavage, fluorescence polarization | inhibition, % at 5.59 µM | 0.41% of 320,000 active;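 active = percent inhibition above the average of all tested compounds plus 3 SD, set per screening campaign, cut at about 16% in these data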;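 also: IDE supplied by intact live HEK cells; FP after avidin binding of uncleaved biotin substrate so inhibition keeps polarization high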
Cardiac RTF inh: cardiac RTF calcium desensitization | P19429+P45379 | IANBD-labeled cardiac RTF, Ca2+ fluorescence | inhibition, % at 7.15 µM | 0.12% of 340,000 active | AID 493244;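 active = inhibition above the mean inhibition of all tested compounds plus 3 SD, cut at about 17% in these data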;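 also: assay run at fixed EC70 calcium of 1.6 mM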
TPT1 inh: inhibitors of Candida albicans tRNA 2'-phosphotransferase TPT1; 0.81% of 300,000 active; inhibition, % at 5 µM; recombinant caTPT1, FP RNA substrate dephosphorylation;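 active = inhibition above the mean of all tested compounds plus 3 SD, set per screening campaign, cut at about 24% in these data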
A number is an active result. Shown are actives, neighbours in structure and some others; about 1.5% of the full set was active somewhere.

`O=[N+]([O-])c1ccc(N2N=C(c3ccccc3)CC2c2ccccc2O)cc1` (stereo not given) gave cardiac RTF act 46.6, IDE act inactive and Cardiac RTF inh inactive.
CCN1/C(=C/c2ccc3cc(C)ccc3[n+]2CC)Sc2cc(C)ccc21 was read as CRFR2-BP ag 131, cardiac RTF act 51, IDE act inactive and Cardiac RTF inh inactive.
CCOC(=O)c1sc2c(c1C)c(=O)n(CCO)c(=O)n2Cc1ccccc1 was read as CRFR2-BP ag inactive, cardiac RTF act inactive, IDE act inactive, IDE inh inactive, Cardiac RTF inh inactive and TPT1 inh inactive.
N#Cc1c(-c2ccc(F)cc2)cc(-c2ccccc2)nc1SCC(=O)NCC(=O)O was read as CRFR2-BP ag 62, cardiac RTF act inactive, IDE act inactive, IDE inh inactive, Cardiac RTF inh inactive and TPT1 inh inactive.
Screening O=C1C=C(c2ccccc2)C(c2ccccc2)C1O (stereo not given) returned CRFR2-BP ag 77.5, cardiac RTF act inactive, IDE act inactive and Cardiac RTF inh inactive.
Screening CCOc1ccc(N(CC(=O)NCc2ccco2)C(=O)CCC(=O)Nc2nccs2)cc1 returned CRFR2-BP ag inactive, cardiac RTF act inactive, IDE act inactive, IDE inh inactive, Cardiac RTF inh inactive and TPT1 inh inactive.
CCn1c(SCC(=O)Nc2nc(-c3ccc(C)cc3)cs2)nnc1-c1ccccc1O was read as CRFR2-BP ag inactive, cardiac RTF act inactive, IDE act inactive, IDE inh inactive, Cardiac RTF inh inactive and TPT1 inh inactive.
Screening Cc1ccnc(NS(=O)(=O)c2ccc(NS(=O)(=O)c3cc(Cl)ccc3Cl)cc2)n1 returned CRFR2-BP ag inactive, cardiac RTF act inactive, IDE act inactive, IDE inh inactive, Cardiac RTF inh inactive and TPT1 inh inactive.
Screening COc1ccc(N=Nc2nc3ccc(Br)cc3n2C)cc1 returned CRFR2-BP ag inactive, cardiac RTF act 132, IDE act 28, IDE inh inactive, Cardiac RTF inh inactive and TPT1 inh inactive.
`CCOC(=O)Nc1cc2c(c(N)n1)N=C(c1ccccc1)CN2` gave CRFR2-BP ag 64.6, cardiac RTF act inactive, IDE act inactive and Cardiac RTF inh inactive.
`CC(C(=O)Nc1ccc2c(c1)OCO2)c1ccc([N+](=O)[O-])cc1` (stereo not given) gave CRFR2-BP ag inactive, cardiac RTF act inactive, IDE act inactive, IDE inh inactive, Cardiac RTF inh inactive and TPT1 inh inactive.
For Nc1c(S(=O)(=O)c2ccccc2)c2nc3ccccc3nc2n1Cc1ccco1 the results were CRFR2-BP ag 65, cardiac RTF act inactive, IDE act inactive, IDE inh inactive, Cardiac RTF inh inactive and TPT1 inh inactive.
Screening Cc1ccc(S(=O)(=O)/N=C/c2cc(Br)ccc2O)cc1 returned CRFR2-BP ag inactive, cardiac RTF act inactive, IDE act 23.3, IDE inh inactive, Cardiac RTF inh inactive and TPT1 inh inactive.
Cc1ccccc1N=Nc1ccc(O)c2ncccc12 was read as CRFR2-BP ag inactive, cardiac RTF act inactive, IDE act inactive, IDE inh inactive, Cardiac RTF inh inactive and TPT1 inh inactive.
